The values that follow come from PubChem BioAssay (NCI).

Each structure is given as a SMILES string. About 79,000 compounds went through this panel and 15% of them were active in at least one assay; those are over-represented in the sample as a whole. Values without a mark were called inactive. Active and inactive are the calls of the source. Rule as the data show it: active = growth inhibition above about 70%; inactive = the rest.

Assay [1] in a line: NCI Yeast Anticancer Drug Screen. Data for the rad50 strain (AID 155).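 Also: 0% = growth of vehicle-only cultures of the same strain.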 The settings on record: S. cerevisiae rad50 strain growth inhibition, stronger effect = higher value. An outline of the steps:
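Relative growth inhibition (compound vs vehicle) was measured in yeast with a defined repair-gene alteration.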

The nature of assay [2]: NCI Yeast Anticancer Drug Screen. Data for the mec2-1 strain (AID 157). The settings on record: S. cerevisiae mec2-1 strain, stronger effect = higher value. In short, it runs like this:
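Cells of the genetically defined mec2-1 yeast strain are incubated with test compound. Inhibition of growth is calculated against vehicle-treated controls.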

Assay [3] in a line: NCI Yeast Anticancer Drug Screen. Data for the sgs1 mgt1 strain (AID 161).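 Also: 0% = growth of cultures given vehicle only.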 The note with it: S. cerevisiae sgs1 mgt1 strain, stronger effect = higher value. An outline of the steps: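 Read-out: growth inhibition vs vehicle controls. Cells: mutant yeast strain deficient in DNA damage repair.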
Assay [4] is described as follows: NCI Yeast Anticancer Drug Screen. Data for the cln2 rad14 strain (AID 165).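 Also: 0% = growth equal to vehicle treated cultures.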 The settings on record: S. cerevisiae cln2 rad14 strain, stronger effect = higher value. An outline of the steps: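 The screen exposed genetically defined yeast (cln2 rad14) to test compounds and scored growth inhibition relative to vehicle-treated controls.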
The nature of assay [5]: NCI Yeast Anticancer Drug Screen. Data for the bub3 strain (AID 167). The settings on record: S. cerevisiae bub3 mutant strain, stronger effect = higher value. In short, it runs like this: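 Screening used yeast with an engineered genetic alteration affecting cell cycle control. Compound-exposed cultures were compared with vehicle cultures, and reduced growth was taken as inhibition.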

A short description of assay [6]: NCI Yeast Anticancer Drug Screen. Data for the mlh1 rad18 strain (AID 175). The note with it: S. cerevisiae mlh1 rad18 strain growth inhibition, stronger effect = higher value. In short, it runs like this: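 Compound-treated yeast growth, normalised to vehicle controls. Strain bears defined DNA repair mutations.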
The mark [7] stands for this setting: at 5.0 µM (retest, dose inferred, filed as 0.5).
Setting [8] is: at 50.0 µM (retest, dose inferred, filed as 5.0).

As for `CCN(CCCOc1ccccc1)CCN(CC)CCCOc1ccccc1`, the growth inhibition in assay [1] (setting [7]) is 1%; in assay [1] (setting [8]) it was 13%; in assay [1] (at 50.0 µM) it was 34.5%; in assay [2] (setting [7]) it was 19%; in assay [2] (setting [8]), 38%; in assay [2] (at 50.0 µM) it was 33.2%. Further, the growth inhibition in assay [3] (setting [7]) is 1%; in assay [3] (setting [8]), 59%; in assay [3] (at 50.0 µM) it was 60.9%; in assay [4] (setting [7]) it was 0%; in assay [4] (setting [8]), 11%; in assay [4] (at 50.0 µM), 73.2% (active). For the same compound, the growth inhibition was 2% in assay [5] (setting [7]); 14% in assay [5] (setting [8]); 42% in assay [5] (at 50.0 µM); 15% in assay [6] (setting [7]); 44% in assay [6] (setting [8]); 35.6% in assay [6] (at 50.0 µM).

As to `O=C(c1ccccc1)C(Cl)c1ccccc1` (stereo not drawn), the growth inhibition was 9% in assay [1] (setting [7]); 99% (active) in assay [1] (setting [8]); 91.6% (active) in assay [1] (at 50.0 µM); -12% in assay [2] (setting [7]); 99% (active) in assay [2] (setting [8]); 95.2% (active) in assay [2] (at 50.0 µM). The growth inhibition in assay [3] (setting [7]) was 1%; in assay [3] (setting [8]) it was 97% (active); in assay [3] (at 50.0 µM), 97.5% (active); in assay [4] (setting [7]) it was 0%; in assay [4] (setting [8]), 41%; in assay [4] (at 50.0 µM) it was 44%. For the same compound, the growth inhibition in assay [5] (setting [7]) is 51%; in assay [5] (setting [8]) it was 99% (active); in assay [5] (at 50.0 µM) it was 94% (active); in assay [6] (setting [7]), 0%; in assay [6] (setting [8]) it was 99% (active); in assay [6] (at 50.0 µM) it was 95.2% (active).

On to `C[N+](C)(C)CC(=O)N/N=C/c1oc(-c2c(O)ccc3ccccc23)c(-c2c(O)ccc3ccccc23)c1[N+](=O)[O-]`, for which the growth inhibition in assay [1] (setting [7]) is 57%; in assay [1] (setting [8]) it was 57%; in assay [1] (at 50.0 µM), 90% (active); in assay [2] (setting [7]) it was 47%; in assay [2] (setting [8]), 47%; in assay [2] (at 50.0 µM) it was 90.6% (active). Moreover, the growth inhibition in assay [3] (setting [7]) was 51%; in assay [3] (setting [8]) it was 51%; in assay [3] (at 50.0 µM) it was 90.2% (active); in assay [4] (setting [7]) it was 13%; in assay [4] (setting [8]), 13%; in assay [4] (at 50.0 µM), 80.9% (active). The growth inhibition in assay [5] (setting [7]) was 44%; in assay [5] (setting [8]), 44%; in assay [5] (at 50.0 µM) it was 84.4% (active); in assay [6] (setting [7]), 58%; in assay [6] (setting [8]), 58%; in assay [6] (at 50.0 µM), 84.2% (active).

Turning to `c1ccc2c(c1)C[N+]1(CCCCCCC1)C2`, the growth inhibition in assay [1] (setting [7]) was 19%; in assay [1] (setting [8]), 51%; in assay [1] (at 50.0 µM), 74.2% (active); in assay [2] (setting [7]), 6%; in assay [2] (setting [8]), 64%; in assay [2] (at 50.0 µM), 72.7% (active). Further, the growth inhibition in assay [3] (setting [7]) is -2%; in assay [3] (setting [8]) it was 77% (active); in assay [3] (at 50.0 µM), 69.9%; in assay [4] (setting [7]), -14%; in assay [4] (setting [8]), 25%; in assay [4] (at 50.0 µM), 53.6%. Also, the growth inhibition in assay [5] (setting [7]) was -3%; in assay [5] (setting [8]) it was 36%; in assay [5] (at 50.0 µM) it was 58.9%; in assay [6] (setting [7]), 6%; in assay [6] (setting [8]), 88% (active); in assay [6] (at 50.0 µM) it was 65.8%.

Consider `Cc1ccc(Oc2ccc(C(=O)C(CN(C)C)CN(C)C)cc2)cc1`, for which the growth inhibition in assay [1] (setting [7]) was 93% (active); in assay [1] (setting [8]), 98% (active); in assay [1] (at 50.0 µM), 92.1% (active); in assay [2] (setting [7]), 93% (active); in assay [2] (setting [8]), 96% (active); in assay [2] (at 50.0 µM), 98% (active). In addition, the growth inhibition is 95% (active) in assay [3] (setting [7]); 98% (active) in assay [3] (setting [8]); 51.4% in assay [3] (at 50.0 µM); 75% (active) in assay [4] (setting [7]); 95% (active) in assay [4] (setting [8]); 95.6% (active) in assay [4] (at 50.0 µM). For the same compound, the growth inhibition is 91% (active) in assay [5] (setting [7]); 96% (active) in assay [5] (setting [8]); 96.2% (active) in assay [5] (at 50.0 µM); 96% (active) in assay [6] (setting [7]); 96% (active) in assay [6] (setting [8]); 97.1% (active) in assay [6] (at 50.0 µM).

In the case of `S=P([S][Sn]([S]P(=S)(c1ccccc1)c1ccccc1)([c]1ccccc1)[c]1ccccc1)(c1ccccc1)c1ccccc1`, the growth inhibition in assay [1] (setting [7]) was 22%; in assay [1] (setting [8]), 82% (active); in assay [1] (at 50.0 µM) it was 34.9%; in assay [2] (setting [7]), 21%; in assay [2] (setting [8]) it was 73% (active); in assay [2] (at 50.0 µM), 19.6%. Further, the growth inhibition in assay [3] (setting [7]) was 33%; in assay [3] (setting [8]), 96% (active); in assay [3] (at 50.0 µM), 91.9% (active); in assay [4] (setting [7]), 25%; in assay [4] (setting [8]), 48%; in assay [4] (at 50.0 µM) it was 89.9% (active). For the same compound, the growth inhibition in assay [5] (setting [7]) was 24%; in assay [5] (setting [8]), 69%; in assay [5] (at 50.0 µM), 89.2% (active); in assay [6] (setting [7]), 33%; in assay [6] (setting [8]), 92% (active); in assay [6] (at 50.0 µM) it was 77.8% (active).
